Assay outcomes (PubChem)
p97 inhibitor = blocks human p97 ATPase activity. hit rate 0.42% among 220,000. recombinant p97 ATPase, Kinase-Glo ATP luminescence, 3 h. AID 1481. P55072. inhibition, % at 8 µM; in the data active = inhibition above about 15%;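 note: 0% = DMSO vehicle and 100% = wells lacking enzyme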
S1P4 agonist = activates the human S1P4 receptor | O95977 | S1P4-expressing cell line, agonist reporter assay | activation, % at 4.98 µM | hit rate 0.35% among 220,000 | AID 1509; in the data active = activation above about 11%;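 note: 0% = DMSO vehicle and 100% = reference agonist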
S1P3 antag = antagonists of human S1P3 receptor | AID 485 | hit rate 0.27% among 170,000 | Q99500 | inhibition, % at 4.98 µM | CHO S1P3 NFAT-BLA reporter, FRET fluorescence, antagonist mode;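 active = inhibition above the plate cutoff, the mean inhibition of test wells on that plate plus 3 SD, cut at about 28% in these data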;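 note: cells challenged with S1P at its EC80 of 0.8 µM; blue over green emission ratio from cleaved BLA substrate after 4 h stimulation; 0% = S1P-stimulated wells and 100% = unstimulated DMSO-only wells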
Target sequence (Q99500 whole entry, looked up): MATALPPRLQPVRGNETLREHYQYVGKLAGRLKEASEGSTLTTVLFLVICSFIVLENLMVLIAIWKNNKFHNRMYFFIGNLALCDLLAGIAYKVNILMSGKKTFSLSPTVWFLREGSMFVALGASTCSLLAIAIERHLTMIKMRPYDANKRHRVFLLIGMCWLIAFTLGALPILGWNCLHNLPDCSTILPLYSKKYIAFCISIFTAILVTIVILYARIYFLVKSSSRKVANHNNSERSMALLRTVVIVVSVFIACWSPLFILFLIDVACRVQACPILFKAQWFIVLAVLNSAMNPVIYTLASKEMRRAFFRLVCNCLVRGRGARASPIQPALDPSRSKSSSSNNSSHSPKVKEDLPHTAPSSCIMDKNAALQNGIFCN
Redox H2O2 prof = compounds producing H2O2 with reducing agent – biochemical, NIH compound library profiling, artefact control for MLSCN library redox annotation, primary screen. DTT-dependent redox cycling H2O2, phenol red/HRP absorbance; 100% = 100 µM peroxide control, 0% = buffer. activation, % at 10 µM. hit rate 0.03% among 200,000;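 active = activation of at least 50% relative to the plate's high and low controls in the primary single-dose screen; inactive = activation below 50%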;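 note: compound incubated with DTT at 0.8 mM final as the reducing agent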
Arbovirus anti = blocks arbovirus infection. arbovirus infection cell-based antiviral screen. inhibition, % at 10 µM. hit rate 0.37% among 200,000; in the data active = inhibition above about 30%
S1P4 antagonist = antagonists of human S1P4 receptor; S1P4-expressing cells, antagonist mode, reporter read-out; inhibition, % at 4.98 µM; AID 1510; hit rate 0.26% among 220,000; O95977; in the data active = inhibition above about 29%;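 note: 0% = wells stimulated with agonist and 100% = vehicle wells without agonist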
p97 confirm = human p97 ATPase inhibition, confirmation; inhibition, % at 8 µM; hit rate 44% among 760; recombinant p97 ATPase, Kinase-Glo ATP luminescence; shares compounds with p97 inhibitor;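 active = percent inhibition of p97 ATPase above a set limit, the primary screen's mean plus 3 SD, cut at about 15% in these data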;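 note: 0% = DMSO wells and 100% = wells lacking p97 protein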
* marks the source's active call; other numbers are inactive results; · = no result given. Only some compounds are listed: those with a hit (about 1.6% of all), similar ones and a draw of the others.

SMILES	p97 inhibitor	S1P4 agonist	S1P3 antag	Redox H2O2 prof	Arbovirus anti	S1P4 antagonist	p97 confirm
Cc1cc(/C=C2\SC(=S)NC2=O)c(C)n1-c1cccc(O)c1	18*	0	-13	·	·	10	16*
O=c1c2ccccc2nc(-c2ccc([N+](=O)[O-])cc2)n1O	-3	0	-17	-1	6	-1	·
COc1ccc([N+](=O)[O-])cc1NC(=O)c1ccco1	5	1	6	0	-10	-25	·
COC(=O)c1ccccc1NC(=O)c1sc(N)nc1C	15*	-2	5	0	-7	-10	7
NCCNc1ccc([N+](=O)[O-])c(NC2CC2)c1	17*	4	-18	0	8	-8	6
CCCCN1C(=O)C(O)(CC(=O)c2ccccn2)c2ccccc21 (stereo unspecified)	4	1	-5	0	-5	-8	·
O=C(CSc1nc2ccc([N+](=O)[O-])cc2s1)c1ccc2ccccc2c1	17*	0	-5	·	·	0	8
COc1ccccc1N1CCN(Cc2cc(=O)n3ccsc3n2)CC1	16*	1	·	-4	3	-3	9
CCOC(=O)Cc1nnc(Nc2ccc(C(=O)NC)cc2)c2ccccc12	7	1	11	·	·	-4	·
O=S(=O)(Cc1ccc(Cl)cc1)c1ccccc1-c1nnc(-c2ccc(Cl)cc2)o1	0	2	·	3	-5	-15	·
O=C(N/N=C/c1c(O)n(Cc2ccccc2)c(=O)c2ccccc12)c1cccnc1	3	-1	14	0	-24	-3	·
COC(=O)/C=C1/S/C(=N/NC(=O)c2ccc(Cl)cc2Cl)NC1=O	22*	2	1	·	·	6	21*
Cc1ccc(CN=C2Nc3ccccc3CS2)cc1	2	1	·	0	10	6	·
CC(C(=O)Nc1ccc2c(c1)OCO2)N1CCN(C)CC1 (stereo unspecified)	22*	-1	-7	·	·	-6	4
Cc1cc(SCC(=O)c2ccc(O)c(O)c2)n2nc(C)c(-c3ccccc3)c2n1	15*	1	12	·	·	-6	18*
c1ccc(CN2CCN(c3ncnc4c3[nH]c3ccccc34)CC2)cc1	15*	2	·	3	-10	-23	10
C/C(=N\Nc1nc2ccccc2[nH]1)c1ccc2c(c1)OCCO2	4	-1	3	-1	-15	10	·
Cc1c(O)ccc(C(=O)CN2CCN(Cc3ccc4c(c3)OCO4)CC2)c1O	16*	1	10	0	8	-1	8
CCOC(=O)C(NC(=O)c1ccccc1)(OCc1ccc(F)cc1)C(F)(F)F (stereo unspecified)	-7	-1	12	-1	2	8	·
O=C1C(Cl)=C(N2CCN(c3ccccc3[N+](=O)[O-])CC2)C(=O)c2ccccc21	8	-1	-18	2	-36	-13	·
COc1ccc(NC(=O)Cc2ccc(Cl)c(Cl)c2)cn1	4	2	2	0	-18	-14	·
O=C1C=C(NCc2ccccc2)c2ccccc2C1=O	48*	-1	-2	0	-35	5	33*
CCCn1nc([N+](=O)[O-])c(C(C#N)c2nc3ccccc3s2)c(Cl)c1=O (stereo unspecified)	17*	-1	·	0	-36	17	21*
COc1ccc(NS(=O)(=O)c2cccc(-c3nnc4n3CCCCC4)c2)cc1	2	0	·	-1	3	-8	·
c1ccc(CSc2nc3ccccc3[nH]2)cc1	3	0	6	·	·	6	·
SMILES	p97 inhibitor	S1P4 agonist	S1P3 antag	Redox H2O2 prof	Arbovirus anti	S1P4 antagonist	p97 confirm
CCC(Cc1ccccc1)NC(=O)CCn1cccc1 (stereo unspecified)	16*	-2	·	0	0	-5	5
S=C(Nc1ccc(Cl)cc1)c1nc2ccccc2s1	3	2	·	-3	3	1	·
O=C(c1ccc(S(=O)(=O)N2CCc3ccccc3C2)cc1)N1CCCCC1	-1	2	-14	-1	10	-12	·
COc1ccc(-c2csc(N(Cc3ccco3)C(=O)c3cccs3)n2)cc1	39*	0	4	·	·	-7	16*
O=C(NCc1ccco1)c1cccc(NC(=O)c2ccccc2)c1	-1	2	40	1	-38	7	·
O=C1NCCCC2c3cc(O)c4ccccc4c3OC12N1CCCCC1 (stereo unspecified)	34*	2	-47	0	-46	7	14
O=C(O)Cc1c[nH]c2cccc(O)c12	17*	0	-3	0	5	8	19*
COc1cc(/C=C2/CC/C(=C/c3ccc(O)c(OC)c3)C2=O)ccc1O	35*	1	-9	·	·	-19	17*
Cn1c(=O)n(-c2cccc(Cl)c2)c(=O)c2c3c(sc21)COC(C)(C)C3	3	2	·	3	-2	-16	·
CCc1ccccc1NC(=O)C1C(c2ccccc2)C1(Cl)Cl (stereo unspecified)	2	0	·	-5	-5	-2	·
CCN(CC)CC(=O)Nc1c(C)cc(C(C)(C)C)cc1C	0	-1	9	1	-1	-2	·
COc1cc(/C=C2\CC/C(=C\c3ccc(OCCO)c(OC)c3)C2=O)ccc1OCCO	15*	1	9	0	2	11	5
CCOCCN1CCN(C(=O)CN2CCCC2=O)CC1	1	0	1	0	2	-7	·
Cc1ccc(OCC(=O)Nc2cc(S(=O)(=O)N3CCOCC3)ccc2Cl)c([N+](=O)[O-])n1	2	0	2	·	·	5	·
COc1ccc(-c2csc3[nH]c(=S)n(-c4ccccc4)c(=O)c23)cc1OC	-5	-1	-6	0	-7	-10	·
O=C(Nc1ccc(F)cc1)C1C(c2ccccc2)C1(Cl)Cl (stereo unspecified)	41*	0	17	0	-26	-7	47*
O=C(CN(C(=O)CNC(=O)c1ccco1)c1ccc(Cl)c(Cl)c1)NC1CCCCC1	-5	-2	-11	0	1	3	·
COc1cc(/C=C2/SC(=Nc3ccc(O)cc3)NC2=O)ccc1O	25*	1	2	·	·	1	31*
O=c1cc(CSCc2ccc(Cl)cc2)[nH]c(=O)[nH]1	-15	1	-9	·	·	-7	·
O=C(O)CCC(=O)c1ccc2ccc3cccc4ccc1c2c34	19*	1	-10	·	·	-3	25*
O=C(C1CCN(S(=O)(=O)c2ccccc2F)CC1)N1CCc2ccccc2C1	4	0	-12	-1	-2	-2	·
COCC(=O)N(CCc1ccc(OC)c(OC)c1)Cc1nc2ccccc2c(=O)[nH]1	16*	1	-6	0	1	-14	8
CN=c1scc(-c2c[nH]c3ccccc23)n1C	0	0	-21	0	17	6	·
O=C(NN1C(=O)/C(=C/C=C/c2ccco2)SC1=S)c1ccccc1O	55*	1	0	·	·	-9	21*
